± gives the standard deviation of the averaged measurements.
Experiments:
Conditions in all cases: concentration: 10 µM; 24 h
HCC1569 [1] = test: cell number relative to DMSO (% of DMSO); higher = more cells (less growth inhibition / toxicity)
Summary of the method: (§1)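 Six fields per well were imaged at ×10 after the cells were fixed in 3.7% formaldehyde and stained with a rabbit anti-H1.0 antibody, an AlexaFluor 647 secondary and DAPI. The HCC1569 and TDF cells had been plated at 800 per well in 384-well plates (RPMI, 10% FBS) and treated in triplicate with compounds at 10 µM for 24 h at 37 °C. The values are the median of replicates of H1.0 nuclear intensity or cell number, as percent of the plate control. Smoothing for positional effects was applied to HCC1569 data.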

TDF [2] = test: as above
Summary of the method: as §1

TDF [3] = test: H1.0 immunofluorescence intensity relative to DMSO (% of DMSO); higher = stronger H1.0 induction, active = 120 or more
Summary of the method: as §1

HCC1569 [4] = test: H1.0 immunofluorescence intensity relative to DMSO (% of DMSO); higher = stronger H1.0 induction, active = 140 or more
Summary of the method: as §1
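Wherever H1.0 immunofluorescence intensity relative to DMSO is given: TDF is a line of transformed human dermal fibroblasts of mesenchymal origin.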
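Wherever cell number relative to DMSO is given: TDF denotes transformed human dermal fibroblasts of mesenchymal origin.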

Row | SMILES | cell number (HCC1569 [1]) | cell number (TDF [2]) | H1.0 immunofluorescence intensity (TDF [3]) | H1.0 immunofluorescence intensity (HCC1569 [4])
1 | CN(CC=CC#CC(C)(C)C)Cc1cccc2ccccc12.Cl | 96.4 | 105 | 101 (inactive) | 98.4 (inactive)
2 | COc1cc(OC)c(C=C2C(=O)Nc3ccccc32)c(OC)c1 | 63.1 | 11.2 | 145 (active) | 184 (active)
3 | Cl.Cl.OCCN1CCN(CCCN2c3ccccc3Sc3ccc(C(F)(F)F)cc32)CC1 [Fluphenazine.2HCl] | 95.6 | 107 | 101 (inactive) | 116 (inactive)
4 | CCC=CCC(O)C=CC=CCC=CCC=CCCCC(=O)O (centres undefined) | 105 | 102 | 98.8 (inactive) | 94.3 (inactive)
5 | Cc1ccc(C)c(OCCCC(C)(C)C(=O)O)c1 [Gemfibrozil] | 103 | 99.1 | 91.8 (inactive) | 115 (inactive)
6 | C[C@H](C#Cc1ccc(Cc2ccc(F)cc2)s1)N(O)C(N)=O | 98 | 92 | 100 (inactive) | 99.7 (inactive)
7 | O=C1CC(c2ccc(O)c(O)c2)Oc2c1ccc(OC1OC(CO)C(O)C(O)C1O)c2O (centres undefined) [Flavanomarein] | 102 | 98.6 | 94.9 (inactive) | 99.9 (inactive)
8 | COCCCCCCCCCCCC(=O)O [12-Methoxydodecanoic acid] | 101 ± 1.2 | 95.9 ± 11 | 95.5 (inactive) | 98.5 (inactive)
9 | O=C1NC(=O)c2cc(Nc3ccc(F)cc3)c(Nc3ccc(F)cc3)cc21 [PKCbII/EGFR Inhibitor] | 95.1 | 111 | 89.7 (inactive) | 121 (inactive)
10 | O=c1c(-c2ccc(F)cc2)c(-c2ccncc2)[nH]n1-c1ccc(Cl)cc1 [p38 MAP Kinase Inhibitor] | 102 | 111 | 95.2 (inactive) | 110 (inactive)
11 | COc1cc(OC)c2cc(-c3ccncc3)cnc2c1.Cl.Cl [5,7-dimethoxy-3-(4-pyridinyl)quinoline dihydrochloride] | 105 | 102 | 92.4 (inactive) | 105 (inactive)
12 | CC(C)Cc1ccc(C(C)C(=O)NO)cc1 (centres undefined) [Ibuproxam] | 103 | 101 | 87.3 (inactive) | 95.2 (inactive)
13 | CC(CN1c2ccccc2Sc2ccccc21)N(C)C.Cl (centres undefined) [Promethazine.HCl] | 104 | 101 | 96.1 (inactive) | 121 (inactive)
14 | CN1C(C)(C)CCCC1(C)C.O=C(O)C(O)C(O)C(=O)O [Pempidine tartrate] | 105 | 94.9 | 99.5 (inactive) | 99.4 (inactive)
15 | O=C(O)c1cc(=O)c2c(Cl)cc(Cl)cc2[nH]1 [5,7-Dichlorokynurenic acid] | 102 | 98.6 | 95.2 (inactive) | 95.9 (inactive)
16 | Cl.OC(CN1CCN(c2cccc(Cl)c2)CC1)C(c1ccccc1)c1ccccc1 (centres undefined) | 102 | 111 | 94.8 (inactive) | 88.3 (inactive)
17 | CN1C(C(=O)Nc2ccccn2)=C(O)c2ccccc2S1(=O)=O [Piroxicam] | 102 ± 2.1 | 107 ± 3.5 | 96.9 (inactive) | 98.2 (inactive)
18 | CCC1(O)CC2CN(CCc3c([nH]c4ccccc34)C(C(=O)OC)(c3cc4c(cc3OC)N(C)C3C(O)(C(N)=O)C(O)C5(CC)C=CCN6CCC43C65)C2)C1.O=S(=O)(O)O (centres undefined) [Vindesine sulfate] | 55.4 | 8.86 | 155 (active) | 179 (active)
19 | Nc1ncnc2c1ncn2C1CCCC1 [9-cyclopentyladenine] | 102 | 113 | 95.1 (inactive) | 84.6 (inactive)
20 | O=c1c(O)c(-c2cc(O)c(O)c(O)c2)oc2cc(O)cc(O)c12 [Myricetin] | 102 ± 3.7 | 101 ± 3.9 | 88.4 (inactive) | 91.7 (inactive)
21 | CC(C)C(N)C(=O)OCCOCn1cnc2c(=O)nc(N)[nH]c21 (centres undefined) [Valaciclovir] | 99.8 | 104 | 102 (inactive) | 109 (inactive)
22 | O=c1[nH]ccc2c(O)cccc12 [1,5-Isoquinolinediol] | 100 | 97.2 | 87.9 (inactive) | 91.6 (inactive)
23 | Cc1cncc2cccc(S(=O)(=O)N3CCCN(C(=O)CN)CC3C)c12.Cl.Cl.O (centres undefined) [Rho Kinase Inhibitor IV] | 78.3 | 42.8 | 98.4 (inactive) | 131 (inactive)
24 | Clc1ccc(COC(Cn2ccnc2)c2ccc(Cl)cc2Cl)c(Cl)c1 (centres undefined) [Miconazole] | 96.8 | 110 | 101 (inactive) | 114 (inactive)
25 | NC(N)=NN=Cc1c(Cl)cccc1Cl [Guanabenz] | 98.5 | 91.9 | 98.2 (inactive) | 118 (inactive)
26 | OC1c2ccccc2N=C2CCCN21 (centres undefined) [Peganole] | 95 | 93.7 | 95.3 (inactive) | 91.1 (inactive)

Row | SMILES | cell number (HCC1569 [1]) | cell number (TDF [2]) | H1.0 immunofluorescence intensity (TDF [3]) | H1.0 immunofluorescence intensity (HCC1569 [4])
27 | CC(N)=NCCCC[C@H](N)C(=O)O.Cl [L-N6-(1-Iminoethyl)lysine hydrochloride] | 103 | 109 | 84.8 (inactive) | 91.6 (inactive)
28 | O=P(O)(O)C(O)(Cc1cccnc1)P(=O)(O)O [Risedronic acid] | 110 | 103 | 100 (inactive) | 99.9 (inactive)
29 | O=c1cc(N2CCNCC2)oc2c(-c3ccccc3)cccc12 | 101 | 98.3 | 92.8 (inactive) | 136 (inactive)
30 | COC(=O)C(N)Cc1ccc(Cl)cc1.Cl (racemic) [DL-p-Chlorophenylalanine methyl ester hydrochloride] | 97.3 | 92.3 | 107 (inactive) | 104 (inactive)
31 | CCCCCCCCCCC(=O)O [Undecanoic acid] | 104 | 100 | 113 (inactive) | 103 (inactive)
32 | Cc1cc(F)c(Nc2ncnc3cc(OCc4ccccc4)ccc23)cc1O.Cl | 91.6 | 105 | 94.5 (inactive) | 138 (inactive)
33 | CCCCNc1ncc(C(=O)NCc2ccc(-n3ccnc3)cc2)c(NC2CCC(O)CC2)n1 (centres undefined) | 65.8 | 63.4 | 118 (inactive) | 104 (inactive)
34 | Cc1cnc(NC(=O)C2=C([O-])c3ccccc3S(=O)(=O)N2C)s1.[Na+] [Meloxicam sodium] | 102 | 115 | 91.1 (inactive) | 97.1 (inactive)
35 | Cn1c(=O)c2[nH]cnc2n(C)c1=O [Aminophylline] | 103 | 115 | 98.7 (inactive) | 96.4 (inactive)
36 | O=c1cc(-c2ccc(O)cc2)oc2cc(O)c(C3OC(CO)C(O)C(O)C3O)c(O)c12 (centres undefined) [Isovitexin] | 99.9 | 109 | 94.3 (inactive) | 88.1 (inactive)
37 | CCCCCC=CCC=CCC=CCC=CCCCCCC(=O)O [Adrenic acid (22:4 n-6)] | 99 | 107 | 108 (inactive) | 99.9 (inactive)
38 | CC1CCc2c(N3CCC(O)CC3)c(F)cc3c(=O)c(C(=O)O)cn1c23 (centres undefined) [Nadifloxacin] | 107 | 89.2 | 98.7 (inactive) | 101 (inactive)
39 | CC12CCC(=O)C=C1C=CC1C2CCC2(C)C1CCC21CCC(=O)O1 (centres undefined) [Canrenone] | 99.6 | 103 | 89.7 (inactive) | 102 (inactive)
40 | CC12C=CC(=O)C=C1CCC1C2C(O)CC2(C)C1CCC2(O)C(=O)CO (centres undefined) [Prednisolone] | 100 | 99.4 | 84.9 (inactive) | 115 (inactive)
41 | Cc1nc2ccccn2c(=O)c1CCN1CCC(C(=O)c2ccc(F)cc2)CC1 [Pirenperone] | 99.5 | 100 | 96.5 (inactive) | 103 (inactive)
42 | O=C1Cc2c([nH]c3ccc([N+](=O)[O-])cc23)-c2ccccc2N1 [Alsterpaullone] | 82.4 ± 33 | 72.6 ± 41 | 92.9 (inactive) | 99.1 (inactive)
43 | Clc1ccc(C(Cn2ccnc2)OCc2csc3c(Cl)cccc23)c(Cl)c1 (centres undefined) [Sertaconazole] | 95 | 97.9 | 91.4 (inactive) | 114 (inactive)
44 | CS(=O)(=O)O.O=C1Nc2ccc(-c3cccnc3)cc2C1=Cc1ccc[nH]1 [JAK3 Inhibitor VI] | 73 | 47.7 | 108 (inactive) | 130 (inactive)
45 | CCC(=O)OC1(C(=O)CCl)C(C)CC2C3CCC4=CC(=O)C=CC4(C)C3(F)C(O)CC21C (centres undefined) [Clobetasol Propionate] | 109 | 114 | 87.8 (inactive) | 100 (inactive)
46 | CC(=O)NCC1CN(c2ccc(N3CCOCC3)c(F)c2)C(=O)O1 (centres undefined) [Linezolid] | 104 | 99.7 | 93.4 (inactive) | 110 (inactive)
47 | CCC(=O)c1ccc2c(c1)N(CCCN(C)C)c1ccccc1S2.Cl [Propionylpromazine hydrochloride] | 97.4 | 97.1 | 104 (inactive) | 117 (inactive)
48 | CCOC(=O)CCNc1cc(N2CCc3ccccc3CC2)nc(-c2ccccn2)n1 | 78.8 | 20.8 | 171 (active) | 113 (inactive)
49 | O=C1OC(=O)C2C3CCC(O3)C12 (centres undefined) [Norcantharidin] | 96 | 92.3 | 105 (inactive) | 103 (inactive)
50 | CN1CCN(c2c(F)cc3c(=O)c(C(=O)O)cn(CCF)c3c2F)CC1 [Fleroxacin] | 101 | 87.2 | 102 (inactive) | 112 (inactive)
51 | COc1ccc2cc(C(C)C(=O)[O-])ccc2c1.[Na+] (single isomer, unassigned; (-)) [(-)-Naproxen sodium] | 105 | 93.1 | 96.1 (inactive) | 102 (inactive)

From the supplement of paper PMC7156485
